Drawing on PubChem BioAssay, this text covers composite z-score and composite Z-score for eleven compounds.

One assay has as its target Albumin (Bos taurus) (UniProt P02769). Put plainly: bovine serum albumin binders on microarray, profiling panel, artefact control for SMM control protein annotation, biochemical, small-molecule microarray, Alexa647 label, 635/667 nm fluorescence (AID 1118).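 Further: score merges 667 nm emission intensity and signal-to-noise per printed compound spot.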 As to conditions: BSA-A647 binding, fluorescence 635 nm, higher = more signal.
Assay [1] can be described thus: small-molecule microarray binders of probe aXIP, primary screen, biochemical, NeuroSMM set, 635/667 nm fluorescence (AID 1119).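 Further: probe is the protein aXip251-270 applied at 1 µg/mL to compound-printed slides; binding of probe to printed compounds measured as 667 nm fluorescence plus signal to noise.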 The note with it: higher = more signal, called active from +8 up or from −8 down.
Assay [2] is described as follows: small-molecule binders of probe aNOTCH3, primary screen, biochemical, small-molecule microarray, 635/667 nm fluorescence (AID 1120).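 Further: probe is a biotin-tagged antibody raised against NOTCH3 rather than NOTCH3 protein; score merges spot fluorescence near 667 nm with spot signal to noise.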 The note with it: higher = more signal.
Assay [3] is described as follows: small-molecule binders of probe aNOTCH2, primary screen, biochemical, small-molecule microarray, 635/667 nm fluorescence (AID 1121).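 Further: score merges feature fluorescence read at 667 nm with its signal to noise.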 The note with it: higher = more signal.
Assay [4] has as its target Carbonic anhydrase 2 (Homo sapiens) (UniProt P00918). Put plainly: CAII small-molecule binders, profiling panel, biochemical, small-molecule microarray, Alexa647-labelled CAII (AID 1122). The note with it: CAII-A647 binding fluorescence, higher = more signal.
Assay [5] in a line: COS7 lysate on small-molecule microarray, probe aHis, 635 nm (AID 1123).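 Further: z-score combines 667nm fluorescence intensity with signal-to-noise per printed compound spot.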 As to conditions: COS7 cell lysate, fluorescence, higher = more signal.
Assay [6] in a line: compound binding in COS7 lysate, probe aLAP1, primary screen, cell lysate, small-molecule microarray (AID 1124).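 Further: lysate comes from COS7 cells expressing LAP1 and is applied at 0.3 µg/mL; score merges spot fluorescence near 667 nm with signal-to-noise over triplicate slides.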 As to conditions: probe aLAP1, fluorescence, higher = more signal.
The test system of the next assay is Sam68 (KHDRBS1). Put plainly: Sam68 small-molecule binders, primary screen, biochemical, small-molecule microarray, 635 nm fluorescence (AID 1125).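 Further: score merges 667 nm channel intensity with signal to noise over triplicate slides.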 The note with it: small-molecule microarray binding, higher = more signal.
Assay [7] concerns Chordin-like protein 2 (CHRDL2). Put plainly: CHRDL2 small-molecule binders, primary screen, biochemical, small-molecule microarray, 635 nm fluorescence (AID 1126).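 Further: printed compound slides probed with Chrdl2 protein at 4 µg/mL for 1 h at 4 C; score merges 667 nm emission intensity with signal to noise over three replicate slides.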 As to conditions: small-molecule microarray binding, fluorescence 635 nm; higher = more signal.
Assay [8] deals with Concanavalin-A (Canavalia ensiformis) (UniProt P02866). Put plainly: ConA small-molecule binders, primary screen, artefact control for SMM control protein annotation, biochemical, small-molecule microarray, Alexa647 label, 635 nm (AID 1127).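 Further: z combines 667 nm emission intensity with signal-to-noise across three replicate slides.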 As to conditions: ConA-A647 binding fluorescence, higher = more signal.
Sequence of Concanavalin-A (Canavalia ensiformis) (P02866 whole entry, looked up): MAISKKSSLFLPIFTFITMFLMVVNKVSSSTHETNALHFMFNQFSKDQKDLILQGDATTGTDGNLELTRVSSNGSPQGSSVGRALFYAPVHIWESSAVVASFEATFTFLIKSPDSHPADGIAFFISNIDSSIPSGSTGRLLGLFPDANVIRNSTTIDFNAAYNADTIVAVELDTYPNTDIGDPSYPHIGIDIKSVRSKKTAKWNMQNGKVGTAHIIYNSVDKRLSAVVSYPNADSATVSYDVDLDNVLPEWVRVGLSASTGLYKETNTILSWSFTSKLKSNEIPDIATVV

Activity calls are given as the source filed them.

Sequence of Albumin (Bos taurus) (P02769 whole entry, looked up): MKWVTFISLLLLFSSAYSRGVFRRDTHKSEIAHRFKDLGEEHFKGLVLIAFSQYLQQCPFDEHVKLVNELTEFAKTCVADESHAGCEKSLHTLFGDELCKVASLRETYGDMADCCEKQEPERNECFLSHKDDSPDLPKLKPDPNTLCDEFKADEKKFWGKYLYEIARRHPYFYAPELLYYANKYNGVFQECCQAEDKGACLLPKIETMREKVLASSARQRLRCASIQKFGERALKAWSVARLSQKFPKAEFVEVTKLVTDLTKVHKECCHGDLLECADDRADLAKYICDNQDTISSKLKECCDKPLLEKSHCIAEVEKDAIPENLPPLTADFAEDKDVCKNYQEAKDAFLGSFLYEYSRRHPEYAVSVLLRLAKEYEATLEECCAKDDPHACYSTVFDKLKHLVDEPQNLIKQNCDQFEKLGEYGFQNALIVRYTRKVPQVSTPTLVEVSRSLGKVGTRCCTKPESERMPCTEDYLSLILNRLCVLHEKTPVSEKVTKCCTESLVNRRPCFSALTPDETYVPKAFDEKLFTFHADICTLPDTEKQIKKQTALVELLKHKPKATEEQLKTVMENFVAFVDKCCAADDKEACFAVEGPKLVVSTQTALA

As to `NCCCCCCNC(=O)[C@@H]1C[C@@H]2C(=O)N3CCC[C@H]3C(=O)N2[C@@H]1c1cccc(OCCO)c1`, the composite z-score is 0.81 in the assay with Albumin (Bos taurus); 0.113 in [2]; -0.15 in assay [3]; 0.709 in assay [4]; 0.729 in assay [5]; 1.02 in assay [6]. In addition, the results for the composite z-score (in the assay with Sam68 (KHDRBS1); in [7]; in assay [8]) were 0.462, 1.16 and 1.14, respectively. Further, in [1], the composite Z-score was 2.71 (inactive).

Turning to `COc1ccc(C(=O)Nc2ccc(CN3C(=O)[C@@]4(O[C@@H](CCn5cc(CCO)nn5)[C@H]([Si](C)(C)c5ccc(OC)cc5)[C@H]4C)c4ccccc43)cc2)cc1`, the composite z-score with Albumin (Bos taurus) was 0.264; in assay [2], 0.0276; in assay [3] it was -0.0895; in assay [4], 0.348; in assay [5] it was 0.822; in [6], 0.116. Moreover, the composite z-score was 1.32 in the assay with Sam68 (KHDRBS1), 0.919 in [7] and 1.09 in assay [8]. Also, in [1], the composite Z-score was 0.32 (inactive).

Take `COC(=O)[C@@]1(Cc2ccc(OC)cc2)[C@H]2c3cc(C(=O)N4CCCC4)n(CCn4cc([N+](=O)[O-])nc4C)c3C[C@H]2CN1C(=O)c1ccccc1`: the composite z-score turned out to be 1.05 with Albumin (Bos taurus); 1.67 in [2]; 1 in assay [3]; 0.62 in assay [4]; 3.37 in assay [5]; 0.913 in [6]. The composite z-score in the assay on Sam68 (KHDRBS1) amounted to 0.654; in assay [7], 0.406; in assay [8], 0.716. In addition, the composite Z-score in [1] was 0.146 (inactive).

As to `CCCc1cc2c(n1CCc1ccc(Cl)cc1)C(C)C1CN(C(=O)c3ccccc3)C(C)(C(=O)OC)C21` (stereo not given), the composite z-score is 1.03 in the assay with Albumin (Bos taurus); 0.201 in assay [2]; 0.203 in [3]; 0.862 in [4]; 2.94 in assay [5]; 1.07 in assay [6]. The composite z-score was 1.03 in the assay with Sam68 (KHDRBS1), -1.75 in assay [7] and 1.16 in assay [8]. Moreover, the composite Z-score in [1] is 0.313 (inactive).

`CCC(CC)C(O)C1C=CC2C(=O)N(c3ccccc3)C(=O)C2N1Nc1ccccc1F` (stereo not given): the composite z-score was 0.86 with Albumin (Bos taurus); 0.188 in assay [2]; 0.001 in [3]; 0.604 in [4]; 1.83 in [5]; 0.261 in assay [6]. For the same compound, the composite z-score with Sam68 (KHDRBS1) was 0.865; in [7] it was 0.118; in [8] it was 0.949. For the same compound, the composite Z-score in assay [1] was 0.204 (inactive).

On to `[N-]=[N+]=NCc1ccccc1[C@@H]1OC(c2ccc(OCCCO)cc2)=N[C@]1(Cc1ccccc1N=[N+]=[N-])C(=O)NCC(O)CO` (stereo not given in full), for which the composite z-score in the assay with Albumin (Bos taurus) was determined as 0.98; in assay [2] it was 0.409; in assay [3], 0.252; in [4], 0.614; in [5], 3.16; in assay [6] it was 0.695. Moreover, the composite z-score with Sam68 (KHDRBS1) is 1.32; in assay [7], -0.703; in assay [8], 1.11. Moreover, in assay [1], the composite Z-score was 0.71 (inactive).

For `COC(=O)[C@H](Cc1ccccc1)N1CC2=CCCC=C[C@@H]2[C@H]1[C@H](O)Cc1ccccc1`, the composite z-score with Albumin (Bos taurus) is 0.0618; in assay [2] it was 0.17; in [3], -0.118; in assay [4], 0.708; in assay [5] it was 0.25; in assay [6] it was 0.368. The composite z-score in the assay on Sam68 (KHDRBS1) amounted to 0.374; in [7], 0.204; in [8] it was 0.854. Besides, the composite Z-score in assay [1] was 0.495 (inactive).

As for `O=C(NCCN1CCOCC1)[C@@H]1c2ccccc2C(=O)N(Cc2ccc(OC(F)(F)F)cc2)[C@H]1c1ccc(CO)cc1`, the composite z-score with Albumin (Bos taurus) was 0.816; in assay [2], -0.0976; in assay [3], -0.0429; in assay [4], 0.761; in [5], 1.64; in assay [6] it was -0.195. The composite z-score was 0.686 in the assay on Sam68 (KHDRBS1), -1.49 in assay [7] and -0.159 in assay [8]. In addition, the composite Z-score in [1] was -0.265 (inactive).

With `COc1ccc([Si](C)(C)[C@H]2[C@H](CCO)O[C@@]3(C(=O)N(Cc4cccc(N5C(=O)c6ccccc6Oc6ccccc65)c4)c4ccccc43)[C@@H]2C)cc1`, the composite z-score in the assay with Albumin (Bos taurus) is 0.446; in assay [2], -0.0647; in [3], -0.147; in [4] it was 0.287; in assay [5], 0.575; in assay [6] it was 0.755. Moreover, the composite z-score in the assay on Sam68 (KHDRBS1) is 0.499; in [7], -0.122; in assay [8], 0.843. Besides, the composite Z-score in assay [1] is 0.142 (inactive).

For `CC(C)NC(=O)[C@@H]1c2ccccc2C(=O)N(Cc2ccccc2C(F)(F)F)[C@H]1c1ccc(CO)cc1`, the composite z-score in the assay with Albumin (Bos taurus) was -0.273; in assay [2] it was -0.0144; in assay [3] it was -0.0901; in assay [4] it was 0.726; in assay [5] it was 0.725; in assay [6] it was 0.647. Also, the composite z-score with Sam68 (KHDRBS1) was -0.0631; in [7], -0.585; in assay [8] it was -0.329. In addition, in assay [1], the composite Z-score is -0.483 (inactive).

Take `CN(C)CCCCNC(=O)[C@H]1C[C@H]2C(=O)N3CCC[C@H]3C(=O)N2[C@H]1c1cccc(OCCO)c1`: the composite z-score in the assay with Albumin (Bos taurus) was -0.115; in [2] it was 0.234; in assay [3] it was -0.117; in assay [4] it was 0.519; in assay [5] it was 1.12; in assay [6] it was 0.392. Further, the composite z-score in the assay on Sam68 (KHDRBS1) was 1.04; in assay [7], -0.52; in assay [8] it was 0.794. Moreover, the composite Z-score in assay [1] was 1.68 (inactive).
